Measured values reported in PubChem BioAssay.
Calls of active or inactive are those of the source. Unless noted, the rule behind the calls is not given here.

What was measured:
[1] = anti-His antibody binders, primary screen, artefact control for SMM control protein annotation, biochemical, small-molecule microarray, 635 nm fluorescence (AID 1128); settings: anti-His Alexa647 antibody binding, higher = more signal;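 note: score merges feature fluorescence with signal-to-noise for each printed compound spot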
[2] = system: Human papillomavirus type 1a E7 protein (residues 1-88); test: HPV1a E7 small-molecule binders, primary screen, biochemical, small-molecule microarray, residues 1-88, 635 nm (AID 1129); settings: small-molecule microarray binding, fluorescence 635 nm; higher = more signal
[3] = target: Focal adhesion kinase 1 (Homo sapiens) (UniProt Q05397); test: small-molecule microarray binders of FAK, primary screen, biochemical, 635/667 nm fluorescence, BSA, DTT (AID 1130); settings: PTK2 binding, 635 nm fluorescence, higher = more signal;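 note: composite of spot emission at 667 nm and signal to noise over triplicate slides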
Focal adhesion kinase 1 (Homo sapiens), sequence (Q05397 whole entry, looked up): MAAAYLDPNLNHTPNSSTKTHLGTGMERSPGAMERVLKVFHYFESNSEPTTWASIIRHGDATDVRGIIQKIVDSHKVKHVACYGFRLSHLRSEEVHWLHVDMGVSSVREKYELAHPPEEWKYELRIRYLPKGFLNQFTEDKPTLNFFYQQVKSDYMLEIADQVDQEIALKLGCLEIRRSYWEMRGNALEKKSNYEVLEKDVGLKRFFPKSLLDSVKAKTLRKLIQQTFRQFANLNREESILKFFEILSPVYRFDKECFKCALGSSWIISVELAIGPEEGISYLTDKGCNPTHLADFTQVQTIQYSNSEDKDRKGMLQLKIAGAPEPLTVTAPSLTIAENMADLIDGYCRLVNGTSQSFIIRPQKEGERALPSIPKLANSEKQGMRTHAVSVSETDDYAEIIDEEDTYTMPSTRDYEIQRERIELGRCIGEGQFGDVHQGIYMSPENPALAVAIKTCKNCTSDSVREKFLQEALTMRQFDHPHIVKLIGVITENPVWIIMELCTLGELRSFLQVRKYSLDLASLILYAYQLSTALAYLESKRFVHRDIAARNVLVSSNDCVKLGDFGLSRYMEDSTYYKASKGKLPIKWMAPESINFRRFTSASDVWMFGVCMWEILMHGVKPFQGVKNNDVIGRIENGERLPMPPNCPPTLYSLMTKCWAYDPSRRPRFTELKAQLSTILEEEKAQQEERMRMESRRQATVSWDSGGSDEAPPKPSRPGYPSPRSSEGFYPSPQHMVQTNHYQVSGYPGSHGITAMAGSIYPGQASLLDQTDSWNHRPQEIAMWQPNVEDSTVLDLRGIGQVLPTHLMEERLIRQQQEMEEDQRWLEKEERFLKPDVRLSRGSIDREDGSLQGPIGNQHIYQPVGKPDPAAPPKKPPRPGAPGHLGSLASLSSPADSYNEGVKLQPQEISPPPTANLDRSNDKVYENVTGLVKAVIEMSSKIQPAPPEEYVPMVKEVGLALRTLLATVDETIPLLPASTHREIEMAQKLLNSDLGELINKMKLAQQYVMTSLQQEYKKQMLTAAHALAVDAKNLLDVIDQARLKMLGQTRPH

[4] = system: Fibrinogen (Alexa647-labelled); test: fibrinogen binders on compound microarrays, profiling panel, artefact control for SMM control-protein annotation, biochemical, small-molecule microarray, 635/667 nm fluorescence (AID 1131); settings: fibrinogen-A647 binding fluorescence, higher = more signal;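 note: z-score merges 667 nm fluorescence with per-spot signal-to-noise over triplicate slides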
[5] = target: Follistatin (Homo sapiens) (UniProt P19883); test: follistatin binders on small-molecule microarrays, primary screen, biochemical, small-molecule microarray, 635/667 nm fluorescence (AID 1132); settings: FST binding, 635 nm fluorescence, higher = more signal
Follistatin (Homo sapiens), sequence (P19883 whole entry, looked up): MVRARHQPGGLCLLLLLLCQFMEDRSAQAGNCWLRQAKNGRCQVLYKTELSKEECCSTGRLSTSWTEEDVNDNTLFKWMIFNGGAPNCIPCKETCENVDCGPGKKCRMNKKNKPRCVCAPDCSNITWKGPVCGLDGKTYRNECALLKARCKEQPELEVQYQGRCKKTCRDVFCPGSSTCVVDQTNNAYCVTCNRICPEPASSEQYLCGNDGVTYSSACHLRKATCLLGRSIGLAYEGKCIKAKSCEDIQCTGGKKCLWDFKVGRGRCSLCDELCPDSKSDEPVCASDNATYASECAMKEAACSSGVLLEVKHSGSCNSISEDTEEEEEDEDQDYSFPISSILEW

[6] = target: Fibroblast growth factor 2 (Homo sapiens) (UniProt P09038); test: FGF2 binders on small-molecule microarrays, primary screen, biochemical, small-molecule microarray, 635/667 nm fluorescence (AID 1133); settings: small-molecule microarray binding, FGF2, fluorescence 635/667; higher = more signal
Fibroblast growth factor 2 (Homo sapiens), sequence (P09038 whole entry, looked up): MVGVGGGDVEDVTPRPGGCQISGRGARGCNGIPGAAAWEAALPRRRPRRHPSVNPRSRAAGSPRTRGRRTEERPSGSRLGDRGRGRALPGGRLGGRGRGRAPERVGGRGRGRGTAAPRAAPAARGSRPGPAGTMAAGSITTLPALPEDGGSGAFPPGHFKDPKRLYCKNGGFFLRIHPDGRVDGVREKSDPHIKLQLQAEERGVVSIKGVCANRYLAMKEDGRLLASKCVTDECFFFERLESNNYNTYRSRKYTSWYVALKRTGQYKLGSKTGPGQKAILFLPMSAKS

[7] = mitochondrial membrane potential change in A549 cells, profiling panel, cell-based, JC-1 fluorescence, basal, 24 h, 100 nL (AID 1138); settings: higher = more signal;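 note: A549 lung adenocarcinoma cells under basal conditions with no added stimulus; test concentration not given here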
Lefty1 = Lefty1 binders on small-molecule microarrays, primary screen, biochemical, small-molecule microarray, 635/667 nm fluorescence (AID 1139); settings: small-molecule microarray binding, fluorescence 635/667; higher = more signal
[8] = system: wheat germ agglutinin (Triticum aestivum), Alexa647-labelled; test: wheat germ agglutinin binders on compound microarrays, profiling panel, artefact control for SMM control-protein annotation, biochemical, small-molecule microarray, 635/667 nm fluorescence (AID 1140); settings: WGA-A647 binding, 635 nm fluorescence, higher = more signal;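 note: score merges 667 nm feature emission with signal to noise over triplicate slides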
[9] = target: Luciferin 4-monooxygenase (Photinus pyralis) (UniProt P08659); test: firefly luciferase enzyme inhibitors, primary screen, biochemical, luminescence, purified enzyme, 2006 set (AID 1141); settings: SteadyGlo luminescence, 30 min, higher = more signal, called active from +8 up or from −8 down;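 note: cell-free assay with purified firefly luciferase at 100 ng per well in PBS; test concentration not given here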
Luciferin 4-monooxygenase (Photinus pyralis), sequence (P08659 whole entry, looked up): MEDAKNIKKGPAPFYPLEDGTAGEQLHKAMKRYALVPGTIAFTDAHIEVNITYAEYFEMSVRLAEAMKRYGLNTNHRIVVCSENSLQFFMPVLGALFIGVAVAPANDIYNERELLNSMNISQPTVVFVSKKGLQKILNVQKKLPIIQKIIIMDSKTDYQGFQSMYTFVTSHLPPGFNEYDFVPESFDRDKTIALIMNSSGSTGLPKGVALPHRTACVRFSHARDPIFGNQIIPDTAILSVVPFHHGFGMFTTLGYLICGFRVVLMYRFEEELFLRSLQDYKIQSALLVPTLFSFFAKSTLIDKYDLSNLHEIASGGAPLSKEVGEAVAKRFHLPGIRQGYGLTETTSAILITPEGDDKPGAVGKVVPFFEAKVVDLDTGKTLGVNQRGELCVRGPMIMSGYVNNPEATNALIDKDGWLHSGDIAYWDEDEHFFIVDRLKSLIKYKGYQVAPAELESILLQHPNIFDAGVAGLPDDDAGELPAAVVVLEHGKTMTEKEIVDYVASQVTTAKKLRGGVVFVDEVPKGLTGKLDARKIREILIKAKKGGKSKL

[10] = system: Wnt5a (protein binding on small-molecule microarray); test: Wnt5a binders on small-molecule microarray, primary screen, biophysical, 635/667 nm fluorescence (AID 1142); settings: 635 nm fluorescence, higher = more signal;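 note: fluorescence read at 667 nm with signal to noise per printed feature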
[11] = cell viability in Huh7 cells, primary screen, cytotoxicity control for HCV replication inhibitor project, CellTiter-Glo luminescence, basal, 48 h (AID 1143); settings: Huh7 HCV replicon, higher = more signal, called active from +8 up or from −8 down;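 note: Huh7 hepatoma cells carrying a hepatitis C replication reporter with no stimulus; test concentration not given here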
[12] = P. aeruginosa biofilm formation inhibitors, primary screen, PAO1 strain, BacTiter-Glo luminescence, LB-PBS (AID 1144); settings: 12 h, higher = more signal
[13] = CREB reporter modulators without forskolin, primary screen, cell-based, PC12, CRE-LacZ reporter, unstimulated (AID 1145); settings: no forskolin, luminescence, 4.5 h, higher = more signal, called active from +8 up or from −8 down
[14] = CREB reporter modulators under forskolin, primary screen, cell-based, PC12, CRE-LacZ reporter, forskolin-stimulated (AID 1146); settings: luminescence, 4.5 h, higher = more signal, called active from +8 up or from −8 down;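 note: PC12 cells with 6xCRE LacZ reporter stimulated by forskolin 10 µM; beta-galactosidase reporter signal reflecting CREB driven transcription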
[15] = target: Streptavidin (Streptomyces avidinii) (UniProt P22629); test: streptavidin binders on small-molecule microarray, primary screen, artefact control for SMM compound annotation, biophysical, 635/667 nm fluorescence (AID 1147); settings: streptavidin binding, higher = more signal;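 note: signal reflects streptavidin binding to arrayed compounds as a control protein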
Streptavidin (Streptomyces avidinii), sequence (P22629 whole entry, looked up): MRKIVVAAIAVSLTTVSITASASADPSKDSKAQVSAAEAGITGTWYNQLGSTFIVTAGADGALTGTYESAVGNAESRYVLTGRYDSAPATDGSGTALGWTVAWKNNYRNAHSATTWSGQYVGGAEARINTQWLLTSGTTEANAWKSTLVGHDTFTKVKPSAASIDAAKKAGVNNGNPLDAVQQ

[16] = small-molecule binders of probe aInhba, primary screen, biochemical, small-molecule microarray, 635/667 nm fluorescence (AID 1148); settings: higher = more signal;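 note: score merges 667nm spot fluorescence with signal-to-noise for antibody binding to printed compounds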
Torsin-1A (Homo sapiens) [17] = target: Torsin-1A (Homo sapiens) (UniProt O14656); test: torsin A binders from cell lysate, primary screen, small-molecule microarray, wild-type, 635/667 nm (AID 1149); settings: COS7 hTOR1A-WT lysate, 635 nm fluorescence, higher = more signal
Torsin-1A (Homo sapiens), sequence (O14656 whole entry, looked up): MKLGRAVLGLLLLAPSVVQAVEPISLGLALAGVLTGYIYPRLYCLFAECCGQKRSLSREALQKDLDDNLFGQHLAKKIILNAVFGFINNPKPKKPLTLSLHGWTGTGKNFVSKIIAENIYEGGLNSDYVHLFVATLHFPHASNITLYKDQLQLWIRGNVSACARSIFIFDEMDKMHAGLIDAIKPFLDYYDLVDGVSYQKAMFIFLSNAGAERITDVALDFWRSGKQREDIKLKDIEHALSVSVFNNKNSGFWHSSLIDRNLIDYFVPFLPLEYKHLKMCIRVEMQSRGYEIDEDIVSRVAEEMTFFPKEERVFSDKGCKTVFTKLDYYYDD

Torsin-1A (Homo sapiens) [18] = target: Torsin-1A (Homo sapiens) (UniProt O14656); test: small-molecule binders of mutant TOR1A in lysate, primary screen, cell lysate, small-molecule microarray, COS7 lysate, 635/667 nm fluorescence (AID 1150); settings: COS7 hTOR1A mutant lysate, 635 nm fluorescence, higher = more signal;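 note: score pools 667 nm emission and signal to noise measuring lysate protein binding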
[19] = system: Sonic hedgehog protein (Shh); test: small-molecule binders of Shh protein, primary screen, biochemical, small-molecule microarray, 635/667 nm fluorescence (AID 1151); settings: small-molecule microarray binding, 635 nm fluorescence; higher = more signal;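 note: Shh protein binding to compounds spotted on small-molecule microarray slides; score combines spot fluorescence intensity with signal-to-noise across triplicate slides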

Row | SMILES | composite z-score [1] | composite z-score [2] | composite z-score [3] | composite z-score [4] | composite z-score [5] | composite z-score [6] | z-score [7] | composite z-score (Lefty1) | composite z-score [8] | z-score [9] | composite z-score [10] | z-score [11] | z-score [12] | z-score [13] | z-score [14] | composite z-score [15] | composite z-score [16] | composite z-score (Torsin-1A (Homo sapiens) [17]) | composite z-score (Torsin-1A (Homo sapiens) [18]) | composite z-score [19]
1 | CC1CC/C=C\[C@H]2OC34C=CCN(Cc5ccccc5)C(=O)[C@H]3N(CCO)C(=O)[C@@H]4C2C(=O)O1 (stereo not given in full) | 0.364 | 0.324 | -0.106 | -0.785 | -0.418 | -0.43 | -0.322 | -0.592 | -0.162 | -0.573 (inactive) | 0.478 | -0.273 (inactive) | 0.836 (inactive) | -0.0778 (inactive) | 0.151 (inactive) | -0.492 | -0.176 | 2.37 | 2.58 | -0.218
2 | Cc1ccccc1C(O)C1C=CC2C(=O)N(Cc3ccccc3)C(=O)C2N1n1cnnc1 (stereo not given) | 1.54 | 1.05 | -0.0602 | 1.02 | 1.07 | 0.188 | -0.478 | 0.694 | 0.429 | 1.39 (inactive) | 0.166 | -0.293 (inactive) | -1.45 (inactive) | -0.667 (inactive) | 0.688 (inactive) | 0.0691 | -0.0986 | 0.374 | 0.755 | 0.59
3 | CCCC=C(CCC)[C@@H](NS(=O)(=O)c1ccccc1)c1ccc(C(F)(F)F)cc1 | 0.438 | 1.21 | 1.03 | 0.979 | 0.831 | -0.0779 | -1.64 | 0.219 | 0.72 | 2.08 (inactive) | 0.135 | -1.21 (inactive) | 0.514 (inactive) | 0.0007 (inactive) | 1.11 (inactive) | 1.33 | 0.105 | 0.354 | 0.56 | 0.0898
4 | COCCOC(=O)N1C(=O)[C@@]2(c3cc(C#Cc4ccc(OC)cc4)ccc31)[C@H](C(=O)N1CCc3cc(OC)c(OC)cc3C1)[C@H]1C(=O)O[C@H](c3ccccc3)[C@H](c3ccccc3)N1[C@@H]2c1ccc(O)cc1 | 1.13 | 1.21 | 0.226 | 0.753 | 1.25 | 1.17 | -0.406 | 0.606 | 0.659 | -1.35 (inactive) | 0.783 | -0.637 (inactive) | 0.693 (inactive) | -0.0688 (inactive) | 0.236 (inactive) | 0.802 | 1.06 | 0.58 | 0.984 | 0.813
5 | O=C1c2ccccc2[C@](Cc2ccccc2I)(C(=O)NCC(F)(F)F)[C@H](c2ccc(CO)cc2)N1Cc1ccccc1 | 0.0638 | 1.17 | 0.77 | 0.97 | 1.14 | -0.0189 | 0.71 | 0.343 | 0.469 | 0.875 (inactive) | -0.134 | -0.396 (inactive) | 0.144 (inactive) | 0.272 (inactive) | 2.76 (inactive) | 1 | 0.098 | -0.661 | 0.341 | 0.46
6 | CCOC(=O)C[C@H]1[C@H](OC(=O)c2ccccc2-c2ccccc2)[C@@H](NC(=O)c2ccccc2)c2cc(OCCCO)ccc2N1C(=O)Cc1ccc(OC)cc1 | -0.277 | -0.64 | 0.0427 | 0.66 | -0.0263 | -0.188 | 0.322 | -0.018 | 0.564 | 0.897 (inactive) | -0.105 | 0.0692 (inactive) | -0.228 (inactive) | 1.58 (inactive) | 0.0006 (inactive) | 0.621 | -0.154 | -0.193 | 0.0375 | 0.0772
7 | CCCNC(=O)[C@@H]1c2ccccc2C(=O)N(CC23CC4CC(CC(C4)C2)C3)[C@H]1c1ccc(CO)cc1 | 0.618 | 1.23 | 0.734 | 0.957 | 1.34 | 0.871 | -1.17 | 0.798 | 0.562 | 0.411 (inactive) | 0.435 | -4.68 (inactive) | -0.929 (inactive) | 0.764 (inactive) | -0.517 (inactive) | 0.673 | -0.118 | 0.92 | -0.0207 | 1.05
8 | CC(C)(C)OC(=O)CC[C@@]1(C(=O)N2CCCCC2)N=C(c2ccc(OCCCO)cc2)O[C@@H]1c1ccccc1N=[N+]=[N-] | 2.83 | 1.27 | 1.7 | 0.99 | 1.26 | 0.722 | 1.95 | 0.0141 | 1.25 | -11.7 (active) | 0.258 | -2.66 (inactive) | -0.197 (inactive) | 0.227 (inactive) | -1.62 (inactive) | 2.05 | 0.401 | 0.332 | 0.827 | 0.292
9 | C[N+](C)(C)CCCC[C@@H]1NC(=O)[C@H]2C[C@@H](C(=O)NCCCCCCN)[C@@H](c3cccc(OCCO)c3)N2C1=O | 0.711 | 1.21 | 0.209 | 0.704 | 1.4 | 1.51 | -0.798 | 1.67 | 1.13 | 0.815 (inactive) | 0.693 | 0.0395 (inactive) | 0.406 (inactive) | -0.809 (inactive) | -0.254 (inactive) | 1.65 | 0.794 | 1.33 | 1.25 | 2.04
10 | Cc1ccc(F)cc1S(=O)(=O)N[C@@H]1CCN(C(=O)c2ccc(OC(C)C)cc2)C1 | 1.42 | 1.16 | 0.485 | 0.371 | 0.485 | 1.24 | 0.946 | 0.913 | 0.557 | -0.457 (inactive) | 0.336 | -0.798 (inactive) | 0.595 (inactive) | 2.66 (inactive) | -0.906 (inactive) | 0.224 | 0.143 | 0.0677 | 0.196 | 0.975
